# ± gives the standard deviation of the averaged measurements.
# Experiments:
# [1] = system: MDA-MB-231; assay: cell viability relative to vehicle unstimulated control (fraction); higher = more viable cells; conditions: pre-treatment time: 18 h then 24 h IFNg/TNF
# [2] = system: MDA-MB-231; assay: kynurenine production, fold change vs DMSO IFNg/TNF control; higher = more kynurenine produced (less inhibition); conditions: pre-treatment time: 18 h then 24 h IFNg/TNF
# Outline: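 MDA-MB-231 cells were seeded in 96-well plates at 7 × 10^4/well and, 24 h later, pre-treated for 18 h with each natural product in 0.1% DMSO. They were then stimulated for 24 h at 37°C with IFNγ (1 U/ml) and TNF (6.25 ng/ml). Supernatants were treated with trichloroacetic acid and p-dimethylaminobenzaldehyde and read at 492 nm against 0–100 μM standards. Kynurenine production is expressed as fold change over cytokine-stimulated vehicle wells on the same plate and, in the first screening round, averaged across duplicate plates.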
# 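For cell viability relative to vehicle unstimulated control in this document: viability of the cells left after supernatant collection, read with Deep Blue dye added for 4 h, as absorbance at 570 nm minus 600 nm.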
SMILES,cell viability [1],kynurenine production [2]
C[C@H](CC[C@@H](O[C@@H]1O[C@H](CO[C@@H]2O[C@H](CO)[C@@H](O)[C@H](O)[C@H]2O)[C@@H](O)[C@H](O)[C@H]1O[C@@H]1O[C@H](CO)[C@@H](O)[C@H](O)[C@H]1O)C(C)(C)O)[C@H]1CC[C@@]2(C)[C@@H]3CC=C4[C@@H](CC[C@H](O[C@@H]5O[C@H](CO[C@@H]6O[C@H](CO)[C@@H](O)[C@H](O)[C@H]6O)[C@@H](O)[C@H](O)[C@H]5O)C4(C)C)[C@]3(C)[C@H](O)C[C@]12C [Mogroside V] (compound dose: 10 uM),0.989 ± 0.021,0.968 ± 0.19
C/C=C(\C)C(=O)O[C@H]1[C@H](O)[C@]2(COC(C)=O)[C@@H](O)C[C@]3(C)C(=CC[C@@H]4[C@@]5(C)CC[C@H](O[C@@H]6O[C@H](C(=O)O)[C@@H](O)[C@H](O)[C@H]6O)[C@@](C)(CO)[C@@H]5CC[C@]43C)[C@@H]2CC1(C)C [Gymnemic acid I] (compound dose: 10 uM),1.1 ± 0.017,1.43 ± 0.11
CC1=CCC2C[C@H]1C2(C)C [(1R)-α-Pinene] (compound dose: 10 uM),0.932 ± 0.081,0.79 ± 0.12
C/C=C(/C)C(=O)O[C@H]1[C@H](OC(C)=O)[C@]2(CO)[C@H](O)C[C@]3(C)C(=CC[C@@H]4[C@@]5(C)CC[C@H](O[C@@H]6O[C@H](C(=O)O)[C@@H](O[C@@H]7O[C@H](CO)[C@@H](O)[C@H](O)[C@H]7O)[C@H](O)[C@H]6O[C@@H]6O[C@H](CO)[C@@H](O)[C@H](O)[C@H]6O)[C@](C)(CO)[C@@H]5CC[C@]43C)[C@@H]2CC1(C)C [Escin IB] (compound dose: 10 uM),0.915 ± 0.022,0.801 ± 0.012
